The source of these data is PubChem BioAssay (NCI).

Compounds without any hit were thinned out: in the full panel of roughly 83,000, 20% have a hit.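 The test compound was applied at a single concentration to cells in 96-well plates for 48 hours, and percent growth was recorded.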 A number with no mark means an inactive call. Calls of active or inactive are those of the source. How the source made its calls: active means growth percent below 10; inactive means the rest.

One assay has as its system NCI-H23 lung. The experiment in a line: NCI-60 one-dose screen, 48 h (100 = growth as untreated, 0 = no growth, -100 = all killed). The conditions noted are these: 10 µM unless noted.
On to `O=c1c2cccc3c(Nc4ccccn4)ccc(c32)c2nc3ccccc3n12`, for which the growth is 60.6%.
Regarding `CN(C)c1ccc(/C=C\C2=[N+](C)c3ccccc3C2(C)C)cc1`, the growth was 7.51% (active).
`Cn1cc(-c2nc(-c3c[nH]c4ccccc34)cs2)c2cccnc21`: the growth is 49.6%.
As for `CCOC(=O)CC(=O)c1c(C)cc(C)cc1C`, the growth was 111%.
With `CC(C)c1c(C(=O)Nc2ccccc2)c(-c2ccccc2)c(-c2ccc(F)cc2)n1CC[C@@H]1CC=CC(=O)O1`, the growth is 1.14% (active).
For the compound `CCN(CC)Cc1cc(Nc2c3ccc(Cl)cc3nc3c(C)cccc23)ccc1O`, the growth was -75.5% (active).
Same read-out and setting: with `O=[N+]([O-])c1cccc(C2CC(c3ccccc3)=Nc3ccccc3S2)c1` (stereo unspecified) the figure was 87.9%; with `C=C1C(=O)O[C@H]2[C@H]1CC/C(Cn1cc(Cn3ccc4ccccc43)nn1)=C\CC[C@@]1(C)O[C@@H]21`, 45.6%; with `C=C1CCC2C3(C)COC(c4ccccc4Br)OC3CCC2(C)C1C/C=C1/C(=O)OCC1OC(C)=O` (stereo unspecified), -47.7% (active).
With `N=S(=O)(NC(=O)c1ccc(Cl)cc1Cl)c1ccc(Br)s1` (stereo unspecified), the growth is 102%.
Consider `CS(=O)CCCCCN=C=S` (stereo unspecified), for which the growth is 4.24% (active).
For the compound `CC1CN(C(C)C)C(=S)N(c2ccccc2)C1=O` (stereo unspecified), the growth was 94.6%.
For `CC/C=C\C[C@H](O)C/C=C1/C(=O)C=C[C@@H]1C/C=C\CCCC(N)=O`, the growth is -38.3% (active).
Turning to `CCOC(=O)c1ccc2c(c1)nc(/C=C/c1ccc(Cl)cc1)n2-c1cc(C(C)(C)C)[nH]n1`, the growth is 77.6%.
Still for that read-out and setting: with `COC1/C=C\OC2(C)Oc3c(C)c(O)c4c(O)c(c(CN(C)CCO)c(O)c4c3C2=O)NC(=O)/C(C)=C\C=C/C(C)C(O)C(C)C(O)C(C)C(OC(C)=O)C1C` (stereo unspecified) the figure was 91.9%; with `C(=N\Nc1ccccn1)/c1ccccn1`, 12.1%; with `O=C1C=CC(=O)N1c1ccc(Cc2ccc(N3C(=O)C=CC3=O)cc2)cc1`, 86%.
Turning to `COc1cc(NC(N)=NCC(C)(C)COc2ccc(C(F)(F)F)cc2)cnc1C#N`, the growth is 64.9%.
Regarding `CCOC(=O)C(Cc1cc(I)c(O)c(I)c1)NC(=O)c1ccccc1` (stereo unspecified), the growth is 102%.
For the compound `CCn1cc2c(cc1=O)-c1nc3ccccc3c3ccnc(c13)C2=O`, the growth is 27.6%.
Same read-out and setting: with `Nc1c(C(=O)Nc2ccccc2)sc2nc3c(cc12)CN(CCc1ccccc1)CC3` the figure was 84.2%; with `COc1ccc2nc3cc(Cl)ccc3c(NCCNCC(O)CO)c2c1` (stereo unspecified), 23.6%; with `COc1ccc(C2c3ccc4ccccc4c3Oc3ncnc(N)c32)cc1` (stereo unspecified), 83%.
Take `CCCCCCCCCCCCCCCC[N+]1(CC)CCCC1`: the growth was -28.6% (active).
Same read-out and setting: with `O=C1O[C@H]([C@H](O)CO)C(O)=C1O` the figure was 97.7%.
As for `Cc1cc2c(cc1C)NC1=C(N2)OC(c2c3ccccc3cc3ccccc23)C1=O` (stereo unspecified), the growth is 15.2%.
Same read-out and setting: the result for `O=C(CN1CCN(c2cc3c(cc2F)c(=O)c(C(=O)O)cn3C2CC2)CC1)Nc1cc(=O)[nH]c(=O)[nH]1` reads 96.4%.
As for `NC(N)=Nc1ccc(S(=O)(=O)O)cc1`, the growth was 102%.
In the case of `COc1cc(C#N)cc(OC)c1OCCN(CCOc1c(OC)cc(C#N)cc1OC)S(=O)(=O)c1ccc(C)cc1`, the growth was 96%.
Turning to `C[C@@H]1CC[C@@H]2[C@@H]1[C@H](OC(=O)/C=C/c1ccccc1)[C@]1(C3CCCCC3)C[C@@H](OC(=O)CO)[C@@]2(C)O1`, the growth was 81.9%.
Turning to `O=S(=O)(Nc1ccc(Cl)cc1Cl)c1ccc(-c2cnc(C3CC3)o2)cc1`, the growth was 28.2%.
For the compound `O=[N+]([O-])c1cccc(-c2nc3sccn3c2-c2ccnc(NCCNS(=O)(=O)c3ccc(C(F)(F)F)cc3)n2)c1`, the growth was 43.3%.
Turning to `CC[C@@H](C)OC(=O)c1nn(C(C)=O)c2ccccc12`, the growth is 91.6%.
With `CCN(CC)CC(O)CNc1c2ccc([N+](=O)[O-])cc2nc2cc(OC)c(OC)cc12` (stereo unspecified), the growth was -27.2% (active).
On to `CN1/C(=C\C=C\C2=[N+](C)c3ccccc3C2(C)C)C(C)(C)c2ccccc21`, for which the growth was -6.67% (active).
Still for that read-out and setting: with `COc1ccc(-c2nn(-c3ccccc3)cc2/C=C2\SC(=O)NC2=O)cc1` the figure was 94.8%; with `O=C(O)c1ccc2c(c1Sc1ccccc1)C(=O)c1ccccc1C2=O`, 91.1%.
In the case of `CCOC(=O)C12CCCC1=CC(=O)CC2` (stereo unspecified), the growth was 107%.

In another assay the test system is NCI-H226 lung. The description is as above. As to conditions: 10 µM unless noted.
Turning to `O=c1c2cccc3c(Nc4ccccn4)ccc(c32)c2nc3ccccc3n12`, the growth was 69.7%.
For the compound `CN(C)c1ccc(/C=C\C2=[N+](C)c3ccccc3C2(C)C)cc1`, the growth was 16.3%.
Consider `Cn1cc(-c2nc(-c3c[nH]c4ccccc34)cs2)c2cccnc21`, for which the growth was 65.9%.
On the same count and under the same terms, the result for `CCOC(=O)CC(=O)c1c(C)cc(C)cc1C` reads 104%; that for `CC(C)c1c(C(=O)Nc2ccccc2)c(-c2ccccc2)c(-c2ccc(F)cc2)n1CC[C@@H]1CC=CC(=O)O1`, 39.7%; that for `CCN(CC)Cc1cc(Nc2c3ccc(Cl)cc3nc3c(C)cccc23)ccc1O`, -28.1% (active).
For `O=[N+]([O-])c1cccc(C2CC(c3ccccc3)=Nc3ccccc3S2)c1` (stereo unspecified), the growth is 96.6%.
On to `C=C1C(=O)O[C@H]2[C@H]1CC/C(Cn1cc(Cn3ccc4ccccc43)nn1)=C\CC[C@@]1(C)O[C@@H]21`, for which the growth was 76.8%.
Same read-out and setting: with `C=C1CCC2C3(C)COC(c4ccccc4Br)OC3CCC2(C)C1C/C=C1/C(=O)OCC1OC(C)=O` (stereo unspecified) the figure was -58.3% (active).
For `N=S(=O)(NC(=O)c1ccc(Cl)cc1Cl)c1ccc(Br)s1` (stereo unspecified), the growth was 94.5%.
Take `CS(=O)CCCCCN=C=S` (stereo unspecified): the growth is -8.26% (active).
For the compound `CC1CN(C(C)C)C(=S)N(c2ccccc2)C1=O` (stereo unspecified), the growth was 106%.
The same measure, in the same setting: the result for `CC/C=C\C[C@H](O)C/C=C1/C(=O)C=C[C@@H]1C/C=C\CCCC(N)=O` reads -39.7% (active).
In the case of `CCOC(=O)c1ccc2c(c1)nc(/C=C/c1ccc(Cl)cc1)n2-c1cc(C(C)(C)C)[nH]n1`, the growth was 44.5%.
Take `COC1/C=C\OC2(C)Oc3c(C)c(O)c4c(O)c(c(CN(C)CCO)c(O)c4c3C2=O)NC(=O)/C(C)=C\C=C/C(C)C(O)C(C)C(O)C(C)C(OC(C)=O)C1C` (stereo unspecified): the growth was 104%.
Same read-out and setting: the result for `C(=N\Nc1ccccn1)/c1ccccn1` reads 16%; that for `O=C1C=CC(=O)N1c1ccc(Cc2ccc(N3C(=O)C=CC3=O)cc2)cc1`, 84.8%; that for `COc1cc(NC(N)=NCC(C)(C)COc2ccc(C(F)(F)F)cc2)cnc1C#N`, 68.7%.
For the compound `CCOC(=O)C(Cc1cc(I)c(O)c(I)c1)NC(=O)c1ccccc1` (stereo unspecified), the growth is 93.1%.
The same measure, in the same setting: the result for `CCn1cc2c(cc1=O)-c1nc3ccccc3c3ccnc(c13)C2=O` reads 63.1%.
As to `Nc1c(C(=O)Nc2ccccc2)sc2nc3c(cc12)CN(CCc1ccccc1)CC3`, the growth is 89.8%.
In the case of `COc1ccc2nc3cc(Cl)ccc3c(NCCNCC(O)CO)c2c1` (stereo unspecified), the growth is 43.1%.
The same measure, in the same setting: the result for `COc1ccc(C2c3ccc4ccccc4c3Oc3ncnc(N)c32)cc1` (stereo unspecified) reads 63.9%.
As to `CCCCCCCCCCCCCCCC[N+]1(CC)CCCC1`, the growth is -9.79% (active).
Consider `O=C1O[C@H]([C@H](O)CO)C(O)=C1O`, for which the growth is 103%.
In the case of `Cc1cc2c(cc1C)NC1=C(N2)OC(c2c3ccccc3cc3ccccc23)C1=O` (stereo unspecified), the growth was 52%.
Take `O=C(CN1CCN(c2cc3c(cc2F)c(=O)c(C(=O)O)cn3C2CC2)CC1)Nc1cc(=O)[nH]c(=O)[nH]1`: the growth is 101%.
As to `NC(N)=Nc1ccc(S(=O)(=O)O)cc1`, the growth is 105%.
In the case of `COc1cc(C#N)cc(OC)c1OCCN(CCOc1c(OC)cc(C#N)cc1OC)S(=O)(=O)c1ccc(C)cc1`, the growth is 104%.
The same measure, in the same setting: with `C[C@@H]1CC[C@@H]2[C@@H]1[C@H](OC(=O)/C=C/c1ccccc1)[C@]1(C3CCCCC3)C[C@@H](OC(=O)CO)[C@@]2(C)O1` the figure was 68.2%; with `O=S(=O)(Nc1ccc(Cl)cc1Cl)c1ccc(-c2cnc(C3CC3)o2)cc1`, 59%.
Regarding `O=[N+]([O-])c1cccc(-c2nc3sccn3c2-c2ccnc(NCCNS(=O)(=O)c3ccc(C(F)(F)F)cc3)n2)c1`, the growth was 40.3%.
For `CC[C@@H](C)OC(=O)c1nn(C(C)=O)c2ccccc12`, the growth was 85.1%.
`CCN(CC)CC(O)CNc1c2ccc([N+](=O)[O-])cc2nc2cc(OC)c(OC)cc12` (stereo unspecified): the growth is -39.1% (active).
Consider `CN1/C(=C\C=C\C2=[N+](C)c3ccccc3C2(C)C)C(C)(C)c2ccccc21`, for which the growth was 5.56% (active).
With `COc1ccc(-c2nn(-c3ccccc3)cc2/C=C2\SC(=O)NC2=O)cc1`, the growth was 98.9%.
Regarding `O=C(O)c1ccc2c(c1Sc1ccccc1)C(=O)c1ccccc1C2=O`, the growth is 92.6%.
Same read-out and setting: with `CCOC(=O)C12CCCC1=CC(=O)CC2` (stereo unspecified) the figure was 107%.
